The values that follow come from PubChem BioAssay (EPA / NIEHS).

Results filed as inconclusive are left out. The source made the active and inactive calls. The calls were made as follows, unless noted: active = hit-call score of the fitted dose curve at least 0.9, where 1 is the maximum; inactive = score below 0.9.

The nature of test [1]: APR_HepG2_CellCycleArrest_1hr: Apredica 1-hour HepG2 Assay for Cell Cycle Arrest (AID 2282666). Particulars: high-content imaging, actives raise or lower the signal. In a few lines:
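Cell cycle arrest scored from nuclear DNA content (Hoechst 33342) using high-content imaging of fixed HepG2 cells after 1 h treatment across 0.39–200 uM, in duplicate. Gain or loss fitted relative to 0.5% DMSO.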

A short description of test [2]: ACEA_ER_80hr: ACEA Biosciences xCELLigence Real-Time Cell Analysis on Estrogen Receptor Agonism for Proliferation (AID 2282667; active = hit-call score of the fitted dose curve at least 0.9, where 1 is the maximum). Particulars: T47D proliferation, impedance (xCELLigence), 80 h. In a few lines: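 Real-time impedance growth kinetics of human T-47D breast cells read 80 h after dosing, gain-of-signal fitted relative to DMSO. Compounds: 1:4 serial series, top final concentration 100 uM, n = 2.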

Test [3] is described as follows: APR_HepG2_CellLoss_1hr: Apredica 1-hour HepG2 Assay for Cell Loss (AID 2282668).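 Also: curves fitted both ways against DMSO so gain or loss of cells counts.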 The conditions noted are these: high-content imaging. In a few lines:
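Cell number comes from high-content imaging of Hoechst-labelled nuclei in fixed HepG2 cells. Cells were exposed for 1 h to ten concentrations from 0.39 to 200 uM in 0.5% DMSO. Gain or loss was fitted against DMSO controls.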

A short description of test [4]: APR_HepG2_MicrotubuleCSK_1hr: Apredica 1-hour HepG2 Assay for Microtubule CSK Stabilty (AID 2282669). Particulars: HepG2 microtubule cytoskeleton imaging, actives raise or lower the signal. In a few lines:
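Alpha-tubulin immunofluorescence, imaged by automated high-content microscopy with Hoechst nuclear segmentation, measured cytoskeletal change after 1 h dosing of HepG2 at 0.39–200 uM in 0.5% DMSO. Activity fitted in both directions relative to DMSO.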

Test [5] can be described thus: APR_HepG2_NuclearSize_1hr: Apredica 1-hour HepG2 Assay for Nuclear Size (AID 2282670). Particulars: high-content imaging, actives raise or lower the signal. In a few lines: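 Nuclear size measured by high-content imaging of Hoechst 33342 nuclear stain after formaldehyde fixation; human HepG2 line exposed 1 hr to compounds at 0.39–200 uM in 0.5% DMSO, with bidirectional curve fitting relative to DMSO.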

The nature of test [6]: APR_HepG2_P-H2AX_1hr: Apredica 1-hour HepG2 Assay for H2AX Phosphorylation (AID 2282673). Particulars: high-content imaging, actives raise or lower the signal. In a few lines: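 Phospho-H2A.x immunofluorescence (1:200, FITC secondary) plus Hoechst nuclear stain, quantified by high-content imaging in HepG2 after 1 hr compound exposure. Ten concentrations, 0.39 to 200 uM, in duplicate with 0.5% DMSO; fit both directions against DMSO.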

Test [7] can be described thus: APR_HepG2_MitoMass_1hr: Apredica 1-hour HepG2 Assay for Mitochondrial Mass (AID 2282674). The conditions noted are these: high-content imaging, actives raise or lower the signal. In a few lines:
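Mitochondrial mass is taken from MitoTracker Red CMXRos (250 nM, 30 min, pre-fixation) fluorescence imaged at 20x in HepG2 cells. Exposure lasted 1 hr across ten concentrations, 0.39 to 200 uM, 0.5% DMSO; DMSO baseline, bidirectional fitting.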

Test [8] can be described thus: APR_HepG2_MitoMembPot_1hr: Apredica 1-hour HepG2 Assay for Mitochondrial Membrane Potential (AID 2282675). The conditions noted are these: imaging, actives raise or lower the signal. In a few lines:
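Mitochondrial membrane potential read as MitoTracker Red CMXRos intensity by automated imaging of fixed HepG2 cells. Dye at 250 nM for 30 min pre-fixation; compounds 0.39 to 200 uM for 1 hour, duplicate wells, 0.5% DMSO.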

Test [9] can be described thus: APR_HepG2_p53Act_1hr: Apredica 1-hour HepG2 Assay for p53 Activation (AID 2282671). The conditions noted are these: high-content imaging, actives raise or lower the signal. In a few lines:
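After 1 h exposure (0.39–200 uM, 0.5% DMSO final, duplicates), fixed HepG2 cells were labelled with anti-p53 antibody plus Hoechst nuclear stain. Fluorescence quantified by automated 20x imaging; changes fitted in both directions against DMSO.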

Test [10] in a line: APR_HepG2_MitoticArrest_1hr: Apredica 1-hour HepG2 Assay for Mitotic Arrest (AID 2282672). Particulars: high-content imaging, actives raise or lower the signal. In a few lines: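 Ten-point concentration series (0.39 to 200 uM, duplicates, 0.5% v/v DMSO) applied to human HepG2 liver cells for 1 hr. High-content imaging of phospho-histone H3 and Hoechst-stained nuclei after fixation and permeabilization; DMSO-normalised bidirectional fit.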

`CCC(C)Nc1c([N+](=O)[O-])cc(C(C)(C)C)cc1[N+](=O)[O-]` (stereo not drawn): the molecule was called inactive in test [1], in [2], in test [3], in test [4], in test [5] and in test [6]. Also, the outcome in test [7] and in test [8] was inactive.

Regarding `CCN(CC)C(=O)SCc1ccc(Cl)cc1`, the call in test [1], in test [3], in test [4], in [5], in [9] and in [7] was inactive. In addition, in test [8], the result was inactive.

For the molecule `COP(=S)(OC)Oc1ccc([N+](=O)[O-])cc1`, the outcome in [1], in test [3], in test [5], in [9], in test [10] and in [7] was inactive. Further, the molecule was called inactive in test [8].

In the case of `N#CN`, the outcome in [1], in test [2], in test [3], in test [5], in test [7] and in test [8] was inactive.

With `COP(=S)(OC)Oc1ccc(SC)c(C)c1`, the result in test [1], in test [3], in test [4], in test [5], in test [9] and in [7] was inactive. Moreover, the half-maximal activity concentration (AC50) (usually the midpoint of the concentration-response curve, whichever way the signal moves) in test [8] is 59.1 µM (active).

For the molecule `CCC(C)(C)C(=O)OC1=C(c2ccc(Cl)cc2Cl)C(=O)OC12CCCCC2`, the molecule was called inactive in test [1], in test [3], in [4], in [5], in [9] and in test [7]. Further, the call in [8] was inactive.

For `CNC(=O)CSP(=S)(OC)OC`, the outcome in test [1], in test [2], in [3], in test [5], in test [10] and in test [6] was inactive. The molecule was called inactive in test [7] and in [8].

In the case of `COc1nn(CSP(=S)(OC)OC)c(=O)s1`, the molecule was classed as inactive in test [1], in test [3], in test [5], in test [9], in test [10] and in [7]. The outcome in test [8] was inactive.

As for `O=C(NC(=O)c1c(F)cccc1F)Nc1ccc(OC(F)(F)C(F)OC(F)(F)F)c(Cl)c1` (stereo not drawn), the call in [1], in test [2], in [3], in test [4], in test [5] and in [7] was inactive. For the same molecule, in test [8], the outcome was inactive.

In the case of `CCOC1Oc2ccc(OS(C)(=O)=O)cc2C1(C)C` (stereo not drawn), the call in test [1], in test [2], in test [3], in test [5], in test [7] and in test [8] was inactive.

For the molecule `CCCN(CCC)c1c([N+](=O)[O-])cc(C(F)(F)F)cc1[N+](=O)[O-]`, the result in [1], in [2], in test [3], in test [5], in test [7] and in [8] was inactive.

Take `C#CCN1C(=O)COc2cc(F)c(N3C(=O)C4=C(CCCC4)C3=O)cc21`: the molecule was classed as inactive in test [1], in test [2], in test [3], in [4], in test [5] and in test [7]. The outcome in test [8] was inactive.

Consider `N#Cc1c(Cl)c(Cl)c(Cl)c(C#N)c1Cl`, for which the outcome in test [1], in test [5] and in test [9] was inactive. The AC50 in [3] is 15.8 µM (active); in test [10], 8.28 µM (active); in [6] it was 3.46 µM (active); in test [7], 5.34 µM (active); in test [8] it was 61.5 µM (active).

As for `CCC(C)(NC(=O)c1cc(Cl)c(C)c(Cl)c1)C(=O)CCl` (stereo not drawn), the molecule was classed as inactive in test [1], in test [3], in test [4], in test [5], in test [9] and in test [10]. Moreover, the call in test [7] and in [8] was inactive.

Regarding `Clc1ccccc1-c1nnc(-c2ccccc2Cl)nn1`, the outcome in test [1], in test [2], in test [3], in test [5], in [7] and in [8] was inactive.

On to `C[C@H]1[C@H](c2ccc(Cl)cc2)SC(=O)N1C(=O)NC1CCCCC1`, for which the molecule was classed as inactive in test [1], in test [3], in [4], in [5], in test [9] and in test [7]. In addition, the result in [8] was inactive.

Consider `Cc1[nH]c(=O)n(C(C)(C)C)c(=O)c1Cl`, for which the call in [1], in test [2], in [3], in test [5], in test [10] and in [6] was inactive. In addition, the outcome in test [7] and in test [8] was inactive.

Turning to `O=[N+]([O-])/N=C1\NCCN1Cc1ccc(Cl)nc1`, the result in test [1], in test [2], in [3], in test [5], in test [7] and in test [8] was inactive.

Consider `O=C(O)COc1ccc(Cl)cc1Cl`, for which the result in [1], in test [3], in test [5], in test [9], in test [10] and in test [7] was inactive. The outcome in test [8] was inactive.

For the molecule `CNC(=O)Oc1ccccc1OC(C)C`, the molecule was classed as inactive in [1], in [3], in test [4], in test [5], in test [9] and in test [7]. Besides, the molecule was called inactive in test [8].

Regarding `CCCN(CCOc1c(Cl)cc(Cl)cc1Cl)C(=O)n1ccnc1`, the result in [1], in [3], in [4], in test [5], in [9] and in test [6] was inactive. Besides, the call in test [7] and in [8] was inactive.

As for `COP(=O)(OC)OC=C(Cl)Cl`, the molecule was called inactive in test [1], in [2], in test [3], in test [5], in test [6] and in test [7]. Besides, the molecule was classed as inactive in [8].

Regarding `O=S1OCC2C(CO1)C1(Cl)C(Cl)=C(Cl)C2(Cl)C1(Cl)Cl` (stereo not drawn), the outcome in test [1], in test [3], in [4], in test [5], in test [9] and in test [7] was inactive. In test [8], the AC50 is 118 µM (active).

Regarding `CNC(=O)/C=C(\C)OP(=O)(OC)OC`, the molecule was classed as inactive in test [1], in test [2], in test [3], in [4], in [5] and in test [10]. Also, the outcome in test [7] and in test [8] was inactive.

For `CCOCN(C(=O)CCl)c1c(C)cccc1CC`, the molecule was called inactive in test [1], in test [3], in test [4], in [5], in test [9] and in test [6]. Also, the call in test [7] and in [8] was inactive.
